Experimental data taken from PubChem BioAssay (EPA / NIEHS).
Values joined by “and” are separate entries in the source; they are usually repeats but may differ in a detail not shown here. Equal entries are not always repeated. Records with an inconclusive call do not appear. Some compounds were tested as several samples or in several runs, with calls that do not always agree. Active and inactive are the calls of the source. Rule for the calls, unless noted: active = hit-call score of the fitted dose curve at least 0.9, where 1 is the maximum; inactive = score below 0.9.

How the values were obtained:
[1] = CCTE_Shafer_MEA_dev_per_network_spike_spike_number_mean: CCTE's Neural Network Formation Assay for Mean Number of Spikes in a Network Spike, Shafer Lab (AID 2284053);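 for AC50: fitted as decrease in spikes per network spike relative to DMSO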
Summary of the method: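 Continuous twelve-day exposure of developing rat cortical networks grown over 16 microelectrodes per well; spontaneous firing is captured at four time points, and the per-network-spike spike number is integrated over development by trapezoidal AUC.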

[2] = CCTE_Shafer_MEA_dev_per_network_spike_spike_percent: CCTE's Neural Network Formation Assay for Percent of Spikes in a Network Spike, Shafer Lab (AID 2284054)
Summary of the method: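 Metric: fraction of spikes falling in a 0.05 s window at network-spike peaks. Recordings were made on days 5, 7, 9 and 12 and collapsed by trapezoidal AUC. Cultures were rat cortical neurons on MEA plates, dosed continuously from plating, re-dosed at media changes.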

DIO3 (gene 1735) = test: CCTE_GLTED_hDIO3: CCTE's human Deiodinase 3 (DIO3) Inhibition Assay, Great Lakes Toxicology and Ecology Division (GLTED) Lab (AID 2284055; active = hit-call score of the fitted dose curve at least 0.9, where 1 is the maximum;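 note: potency is for inhibition seen as loss of released iodide signal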)
Summary of the method: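 Steps: incubate adenovirus-produced hDIO3 with chemical for 3 hours; detect freed iodide via cerium-arsenic Sandell-Kolthoff colorimetry; compare with DMSO baseline.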

[3] = CCTE_Shafer_MEA_dev_AB: CCTE's Alamar Blue Assay for Cytotoxicity in the Neural Network Formation Assay, Shafer Lab (AID 2284083; active = hit-call score of the fitted dose curve at least 0.9, where 1 is the maximum;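 note: twelve days of exposure from plating with re-dosing on DIV 5 and 9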)
Summary of the method: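 Fluorescent resazurin reduction serves as the viability read-out, with DMSO as negative control and baseline. Cells were primary rat cortical neurons grown on MEA plates and dosed from day 0 to day 12, treatment renewed on DIV 5 and 9.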

[4] = CCTE_Shafer_MEA_dev_mutual_information_norm: CCTE's Neural Network Formation Assay for Mutual Information Normalization, Shafer Lab (AID 2284091);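 for AC50: mutual information between electrodes summarised as area under curve across four recording days; potency is for a decrease in mutual information relative to DMSO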
Summary of the method: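 Shared information across electrodes, tracked on days 5, 7, 9 and 12 of network development and collapsed as trapezoidal area under the curve. Rat cortical cultures were treated continuously from plating, with treatment renewed at feeds on DIV 5 and 9; DMSO baseline, negative-direction fit.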

[5] = CCTE_Shafer_MEA_dev_correlation_coefficient_mean: CCTE's Neural Network Formation Assay for Mean Correlation Coefficient, Shafer Lab (AID 2284093);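 for AC50: well mean pairwise spike train correlation integrated as AUC over recording days 5 to 12; potency fitted for loss of correlation relative to DMSO vehicle wells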
Summary of the method: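 Read-out: well-mean correlation coefficient of spike trains between electrode pairs, collapsed over four recording days as trapezoidal area-under-the-curve. Developing rat cortical neuron networks grown on MEAs received test chemical continuously from plating.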

[6] = CCTE_Mundy_HCI_Cortical_Synap_Neur_Matur_BPCount: CCTE's Synaptogenesis and Neurite Maturation Assay in rat cortical cells for Branch Point Count, Mundy Lab (AID 2284211)
Summary of the method: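 In this multiplexed morphology assay, cortical cells from rat receive chemicals at DIV 7 and are fixed at DIV 12, then immunostained and imaged; branch points are counted, with DMSO as baseline.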

[7] = CCTE_Mundy_HCI_Cortical_NOG_NeuriteCount: CCTE's Neurite Outgrowth Assay in rat cortical cells for Neurite Count, Mundy Lab (AID 2284212);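 note: cells fixed about two days after chemical exposure began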
Summary of the method: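 Rat cortical primary cells; compound added 2 h post-plating, 1/10 dilution of working solution. Anti-betaIII-tubulin/AF488 ICC; ArrayScan neurite count vs DMSO.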

[8] = CCTE_Mundy_HCI_Cortical_NOG_NeuriteLength: CCTE's Neurite Outgrowth Assay in rat cortical cells for Neurite Length, Mundy Lab (AID 2284213);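 for AC50: neurites imaged about 48 to 50 h after chemical exposure began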
Summary of the method: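 First, rat primary cortical cells were plated and, 2 h later, given test chemical as a 1/10 dilution. Finally, βIII-tubulin immunostaining enabled automated imaging of neurite length.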

[9] = CCTE_Mundy_HCI_Cortical_Synap_Neur_Matur_NeuriteSpotCountPerNeuron: CCTE's Synaptogenesis and Neurite Maturation Assay in rat cortical cells for Neurite Spot Count per Neuron Count, Mundy Lab (AID 2284215)
Summary of the method: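 Synapse density is scored as synaptophysin spots along neurites per neuron in fixed rat cortical neurons, measured at DIV 12 after chemical dosing at DIV 7. DMSO is the negative control and activity baseline.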

[10] = CCTE_Shafer_MEA_acute_AB: CCTE's Alamar Blue Assay for Cytotoxicity in the Neural Acute Assay, Shafer Lab (AID 2284069; active = hit-call score of the fitted dose curve at least 0.9, where 1 is the maximum;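 note: active compounds lower the viability signal compared with DMSO wells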)
Summary of the method: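 Metabolic activity in chemically exposed rat cortical neurons (MEA cultures, day 13/15 post-plating) measured via CellTiter Blue resazurin reduction, 544/590 nm fluorescence; fitted relative to DMSO, with signal loss indicating reduced viability.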

[11] = CCTE_Shafer_MEA_acute_LDH: CCTE's Lactate Dehydrogenase Assay for Cytotoxicity in the Neural Acute Assay, Shafer Lab (AID 2284086; active = hit-call score of the fitted dose curve at least 0.9, where 1 is the maximum;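 note: active means LDH release rises above DMSO vehicle level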)
Summary of the method: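 Cytotoxicity readout: spectrophotometric LDH activity in supernatant of rat primary cortical neurons, post-plating day 13 or 15, sampled after 40 min compound exposure; signal gain relative to DMSO baseline.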

[12] = UKN2_HCS_IMR90_neural_migration: University of Konstanz (UKN) Leist Lab Neural Crest Cell Migration Assay in human induced IMR90 Pluripotent Stem Cells (UKN2) (AID 2284204); settings: actives raise or lower the signal
Summary of the method: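 High-content imaging of calcein-AM and Hoechst stained cells quantifies migration into a stopper-defined gap after 24 h compound exposure. Neural crest cells from IMR90 iPSC migrated 24 h in EGF/FGF N2-S medium before dosing; DMSO baseline.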

[13] = IUF_NPC1b_proliferation_BrdU_72hr: Leibniz Research Institute for Environmental Medicine (IUF) 72-hour Neural Progenitor Cell Bromodeoxyuridine (BrdU) Proliferation Assay (NPC1b) (AID 2284207)
Summary of the method: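 Human fetal cortex-derived (GW 16-19) neural progenitor spheres, 0.25-0.35 mm, one per well in EGF/FGF proliferation medium, exposed to compound for 72 h at 37C, pH 7.2-7.6. BrdU incorporation over the final 16 h read by luminescence ELISA, relative to DMSO.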

[14] = IUF_NPC1a_proliferation_area_72hr: Leibniz Research Institute for Environmental Medicine (IUF) 72-hour Neural Progenitor Cell Proliferation Area Assay (NPC1a) (AID 2284208)
Summary of the method: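 Proliferation is scored as sphere area gain in primary human fetal neural progenitors treated for 72 h in EGF/FGF-containing medium. Viability, LDH and BrdU readouts come from the same wells.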

[15] = IUF_NPC1_viability_72hr: Viability Assessment at 72 hours in the Leibniz Research Institute for Environmental Medicine (IUF) Neural Progenitor Cell Proliferation Assay (NPC1) (AID 2284209)
Summary of the method: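 Three-day continuous exposure of human neural progenitor spheres under EGF/FGF-driven proliferation; cell viability scored by alamar blue signal versus DMSO.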

[16] = TAMU_PeakParms_SingleDonor1434_Chronotropy: Texas A&M University (TAMU) 1.5-hr Human Induced Pluripotent Stem Cell (iPSC)-derived Cardiomyocytes Calcium (Ca+2) Flux Assay for Cardiotoxicity: Chronotropy (changes in peak frequency) (AID 2284217); settings: actives raise or lower the signal
Summary of the method: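 Beat frequency of single-donor iPSC cardiomyocytes was recorded through a calcium-sensitive dye 1.5 hours after exposure to four concentrations up to 100 uM. An EC05 point of departure was derived.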

## CCN(CC)c1nc(C)cc(OP(=S)(OC)OC)n1
[1]
  AC50: 29.5 µM (active)
[2]
  AC50: 28 µM (active)
DIO3 (gene 1735)
  AC50: 25.3 µM (active)
[3]
  AC50: 50 µM (active)
[4]
  AC50: 21.8 µM (active)
[5]
  AC50: 27.4 µM (active)
[6]
  AC50: 67.1 µM (active)
[7]
  AC50: 79.4 µM (active)
[8]
  AC50: 88.7 µM (active)
[9]
  AC50: 84.5 µM (active)

## CCOC(=O)C(C)OC(=O)c1cc(Oc2ccc(C(F)(F)F)cc2Cl)ccc1[N+](=O)[O-] (centres undefined)
[1]
  outcome: inactive
[2]
  outcome: inactive
[10]
  outcome: inactive
[3]
  outcome: inactive
[11]
  outcome: inactive
[4]
  outcome: inactive
[5]
  outcome: inactive

## COC(=O)N(C(=O)N1CO[C@@]2(C(=O)OC)Cc3cc(Cl)ccc3C2=N1)c1ccc(OC(F)(F)F)cc1
[1]
  outcome: inactive
[2]
  AC50: 15 µM (active)
[3]
  AC50: 2.98 µM (active)
[11]
  outcome: inactive
[4]
  outcome: inactive
[5]
  AC50: 15 µM (active)
[12]
  outcome: inactive
[13]
  AC50: 0.483 µM (active)
[14]
  outcome: inactive
[15]
  outcome: inactive
[6]
  outcome: inactive
[7]
  outcome: inactive
[8]
  outcome: inactive
[9]
  outcome: inactive

## CNC(=O)Oc1cccc2ccccc12
[1]
  AC50: 20.1 µM (active)
  outcome: inactive
[2]
  AC50: 15 µM (active) and 5.05 µM (active)
[10]
  outcome: inactive
[3]
  AC50: 15 µM (active)
  outcome: inactive
[4]
  AC50: 8.41 µM (active) and 15 µM (active)
[5]
  AC50: 12.8 µM (active)
  outcome: inactive
[13]
  outcome: inactive
[14]
  outcome: inactive
[15]
  outcome: inactive
[6]
  outcome: inactive
[7]
  outcome: inactive
[8]
  outcome: inactive
[9]
  outcome: inactive
[16]
  outcome: inactive

## O=C(Nc1ccccc1-c1ccc(Cl)cc1)c1cccnc1Cl
[1]
  AC50: 1.13 µM (active)
  outcome: inactive
[2]
  outcome: inactive
[3]
  AC50: 77.7 µM (active)
  outcome: inactive
[11]
  outcome: inactive
[4]
  AC50: 18.3 µM (active)
  outcome: inactive
[5]
  AC50: 9.92 µM (active)
  outcome: inactive
[12]
  outcome: inactive
[13]
  outcome: inactive
[14]
  outcome: inactive
[15]
  outcome: inactive
[6]
  outcome: inactive
[7]
  outcome: inactive
[8]
  outcome: inactive
[9]
  outcome: inactive

## N#CN=C1SCCN1Cc1ccc(Cl)nc1
[1]
  outcome: inactive
[2]
  outcome: inactive
[10]
  outcome: inactive
[11]
  outcome: inactive
[4]
  outcome: inactive
[5]
  outcome: inactive
[13]
  outcome: inactive
[14]
  outcome: inactive
[15]
  outcome: inactive
[6]
  outcome: inactive
[7]
  outcome: inactive
[8]
  outcome: inactive
[9]
  outcome: inactive
